Pf growth 48h: P. falciparum growth inhibition at 48 hours (one generation); P. falciparum luciferase growth in erythrocytes, 48 h; 310,000 tested, 5.9% active; Potency, µM (highest dose often 28.7 µM), hits mostly inhibitors
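Parasite viability was followed by luminescence of a genomically integrated firefly luciferase. Cultures held 0.1% parasitemia at 2% hematocrit (final), incubated under 5% CO2 at 37 C.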
Shiga toxin inh: Shiga toxin inhibition | Vero cells, Shiga toxin protein synthesis inhibition reporter | inhibition, % at 38.7 µM | 290,000 tested, 9.2% active | AID 2315; in the data active means inhibition mostly above about 28%, no sharp cut-off; inactive means mostly below about 43%
Cycloheximide cs: counter-screen hit for Shiga toxin inhibitors, cycloheximide. cell reporter, cycloheximide protein synthesis inhibition counterscreen. max response, %. 300,000 tested, 12% active. AID 2314; in the data active means max response mostly above about 13%, no sharp cut-off; inactive means mostly below about 14%; further: read at 38.3 µM for the half of the compounds with a filed dose
Pf growth 96h: P. falciparum growth inhibition at 96 hours. Potency, µM (highest dose often 28.7 µM), most hits filed as inhibitors. P. falciparum luciferase reporter growth, 96 h. 320,000 tested, 6.9% active
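Delayed-death screen, second-generation endpoint: infected erythrocytes, 2% hematocrit, 0.05% parasitemia final; 96 hours at 37 C, 5% CO2; luciferase detection reagent; luminescence decrease equals reduced growth.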
Hits are given with their value; n = inactive; u = inconclusive; x = no result given; + = active, no number; [ ] = remark or other dose. Hits are enriched below; roughly 21% of the tested compounds scored in any of these assays. Unless noted, the call rests on the fitted dose curve; in most records, active means well fitted inhibition curve with a large enough effect; inconclusive means small, poorly fitted or top-dose-only effect, or another doubt; inactive means no such curve, though single readings can be large or run the other way.

SMILES	Pf growth 48h	Shiga toxin inh	Cycloheximide cs	Pf growth 96h
O=C(CSc1nc2ccccc2[nH]1)Nc1c(F)c(F)c(F)c(F)c1F	n	n	n	n
Cc1ccc(/C=N/NC(=O)C2CC(=O)N(c3ccccc3)C2)s1 (stereo not drawn)	n	n	n	n
Clc1cccc(CSc2nccn2-c2ccccc2)c1	u	n	n	u
Fc1ccc(C2=NN(c3ccccc3)C(c3ccco3)C2)cc1 (stereo not drawn)	n	n	n	n
CCN(Cc1ccccc1)C(=O)COc1ccccc1	n	x	n	8.28µM
N#CC1(NC(=O)COC(=O)c2cc(=O)[nH]c3ccccc23)CCCCC1	u	x	x	n
O=C(COC(=O)c1ccc(O)cc1)Nc1ccc(Cl)cc1	u	n	31	n
N#Cc1nc(COc2ccc(Cl)cc2Cl)oc1N1CCOCC1	n	35	29	n
CCCC[n+]1ccn(C2=C([O-])c3ccccc3C(=O)/C2=N\S(=O)(=O)c2ccc(Br)cc2)c1	3.3µM	n	n	u
O=C1CCCCN1CCc1c[nH]c2ccccc12	n	+	25	n
COc1ccc(C)cc1S(=O)(=O)N(C)CC(=O)N1CCCC1	n	x	n	12µM
O=C(COc1ccccc1)NNc1c2ccccc2nc2ccccc12	5.2µM	n	n	n
COc1ccc(C(=O)NCCCCNC(=O)c2ccc(OC)c(OC)c2)cc1OC	n	n	n	u
O=C(CNC(=O)c1cccs1)c1ccc(Cl)cc1	n	78.8	37.5	u
Cc1ccc(C(C(=O)Nc2ccc3c(c2)OCO3)N(C)C(=O)Cc2c[nH]c3ccccc23)cc1 (stereo not drawn)	u	n	n	u
CN(C)CCCN(C(=O)c1cc2ccccc2oc1=O)c1nc2ccc(F)cc2s1	n	n	13	n
CC(=O)c1ccc(OCCCC(=O)NCCc2ccccc2)cc1	n	n	30.9	u
CCC(Sc1ccccc1C(=O)O)C(=O)O (stereo not drawn)	x	n	n	x
Cc1ccc(OCC(=O)N[C@@H](C)c2nnc3ccccn23)cc1C	n	n	n	n
NC(=O)CSc1nnc(-c2ccc3c(c2)OCO3)o1	n	75.1	27.9	n
Cc1cccc(NC(=S)NCCc2ccccc2)c1C	u	n	n	u
N=c1sccn1CC(=O)Nc1cc(S(=O)(=O)N2CCCC2)ccc1Cl	n	n	n	n
Cc1ccccc1NC(=O)c1ccc(NC(=O)C2CC(=O)OC23CCCCC3)cc1 (stereo not drawn)	13µM	n	n	n
CC1=C(c2ccccc2)C(=S)NC(C)(C)C1	u	n	n	u
C/C(CCC1CC(C)OC1=O)=N/Nc1nc(-c2ccccc2)cs1 (stereo not drawn)	n	44	22	n
SMILES	Pf growth 48h	Shiga toxin inh	Cycloheximide cs	Pf growth 96h
Cc1cccc(-c2noc(CCCC(=O)NCC3CCCO3)n2)c1 (stereo not drawn)	n	n	n	n
CCc1ccc2n(-c3ccc(OC)cc3)c([S-])c(C(=O)Nc3cc(C)cc(C)c3)[n+]2c1	13µM	n	n	8.3µM
CC(C)(C)OC(=O)CC1(C#N)c2ccccc2C(Br)=CN1C(=O)c1ccccc1 (stereo not drawn)	12µM	x	x	12µM
O=C(NC(=S)Nc1ccccc1F)C1CCCCC1	n	n	57	u
COc1ccc(C(=O)C(OC(=O)c2ccccc2Cl)c2ccccc2)cc1 (stereo not drawn)	n	83	28	u
CC(C)(C)SCCNC(=O)CN(c1ccccc1)S(=O)(=O)c1ccccc1	u	n	n	u
COc1cc(CNC2CCCC2)cc(Cl)c1OCc1ccccc1F	x	n	n	u
COc1cc(/C=C2/SC(=S)NC2=O)ccc1OS(=O)(=O)c1ccc(C)cc1	n	n	n	12µM
COC(=O)C1=C(C)N(C)C(C)=C(C(=O)OC)C1c1ccncc1	n	n	n	n
CCCCn1c(N)c(N(CC(C)C)C(=O)CSCC(=O)Nc2cccc(C)c2)c(=O)[nH]c1=O	11.7µM	x	x	u
COc1ccc(N2C(=O)CC2(/C=C/c2ccccc2OC)C(=O)NC2CCCC2)cc1 (stereo not drawn)	12µM	n	n	n
N/C(=N\O)c1ccc(NC(=O)c2ccc(Br)o2)cc1	n	81	45	n
CCC(C)C(NC(=O)OC(C)(C)C)C(=O)NC(C)C(N)=O (stereo not drawn)	n	n	n	n
COc1cccc(CNc2ccc([N+](=O)[O-])cc2Cl)c1O	n	n	39	n
COc1ccc(Cc2nnc(SCC(=O)Nc3ccccc3C#N)o2)cc1	n	n	n	u
Cc1cc(C)n(-c2ccc(NC(=O)C3CCCCN3Cc3cccc4c3OCO4)cc2)n1 (stereo not drawn)	n	n	n	n
CC1CCN(c2ccc(NC(=O)Cc3ccccc3)cc2)CC1	n	n	n	u
O=C(CN(c1ccc(Cl)cc1)S(=O)(=O)c1ccc(Cl)c([N+](=O)[O-])c1)NCCc1ccccc1	u	n	n	u
COc1ccc(NC(=O)CCC(=O)NCc2ccco2)c([N+](=O)[O-])c1	n	n	n	n
C/C(=N\NC(=O)c1cc2ccccc2cc1O)c1cc2ccccc2o1	u	n	n	u
Nc1ccc(OCCc2ccccc2)cc1	u	29.0	30.8	u
COc1cc(CNC2CCCCCCC2)ccc1OCC(N)=O	n	n	n	u
Nc1nc(SCC(=O)NC2CCCCC2)n[nH]1	n	n	n	n
CN(c1ccccc1)c1ccc(/C=N/N2CCOCC2)cc1	n	61	84	n
CCCCCC(=O)N/N=C(\C)c1ccc(NC(=O)c2ccco2)cc1	n	81	30	n
SMILES	Pf growth 48h	Shiga toxin inh	Cycloheximide cs	Pf growth 96h
COc1cccc(/C=N/NC(=O)Cn2nc(C)c([N+](=O)[O-])c2C)c1O	11.7µM	n	n	u
COC(=O)c1cc2c(s1)-c1ccccc1OC2	x	64.1	27.9	n
CCN(CC)CCNC(=O)c1ccc(NC(=O)CC(NC(=O)c2ccccc2Cl)c2ccccc2)cc1 (stereo not drawn)	n	n	n	n
CN(C)CCCN1C(=O)c2oc3ccccc3c(=O)c2C1c1cccs1 (stereo not drawn)	u	24	22	n[5.75 µM]
CC(=O)N1CCN(c2ccc(NC(=O)c3ccc(Cl)c([N+](=O)[O-])c3)cc2)CC1	n	n	n	n
Cc1cccc(C(C(=O)NC2CCCCC2)N(Cc2cccnc2)C(=O)c2csnn2)c1 (stereo not drawn)	u	n	n	u
O=C(Nc1cccc(Cl)c1)Nc1csc([N+](=O)[O-])c1	3.7µM	46	16	2.6µM
COc1ccc(N2CCN(S(=O)(=O)c3c(C)[nH]c(C)c3C(=O)N3CCCC3)CC2)cc1	n	n	n	u
Cc1nn(C)cc1C(C)Nc1nc2nonc2nc1N1CCCCC1 (stereo not drawn)	n	n	n	n
CN(C)CCN(C(=O)c1ccc2c(c1)CCCC2)c1nc2cc3c(cc2s1)OCCO3	n	n	n	n
CCOCCOC(=O)c1[nH]c2c(c1C)C(=O)CC(c1cccs1)C2 (stereo not drawn)	u	n	n	n
Cc1cc(=O)n2[nH]c(-c3ccc(C(C)(C)C)cc3)cc2n1	2.9µM	n	n	4.7µM
Cc1cccc(CCN2C(Nc3ccccc3)=NC[C@@H]2CC(C)C)c1	10µM	x	x	u
Cc1ccc(CN(C(=O)c2cc(=O)c3cc(C)cc(C)c3o2)C2CCS(=O)(=O)C2)cc1 (stereo not drawn)	3.3µM	n	n	9.3µM
COCC(COS(N)(=O)=O)C(C)C (stereo not drawn)	n	n	n	n
Cc1nc(NC2=NCN(Cc3ccco3)CN2)nc2ccccc12	n	n	n	1.9µM
Cc1ccc2nc(N3C(=O)C(O)=C(C(=O)c4ccc(C)o4)C3c3ccc(O)cc3)sc2c1 (stereo not drawn)	n	x	x	n
Cc1cc(C)c2nc(NNC(=O)c3ccc(S(=O)(=O)N4CCCCC4)cc3)sc2c1	u	n	n	4.7µM
CC1(C)OC[C@@H]2O[C@@]3(C(=O)O)OC(C)(C)O[C@@H]3[C@@H]2O1	n	x	x	n
Cc1onc(-c2ccccc2Cl)c1C(=O)Nc1nnc(-c2ccc(Br)cc2)s1	n	n	22	n
N/C(=N\OC(=O)C1CCCCC1)c1ccccn1	n	86.2	31.0	n

Screens from PubChem.
